High-throughput results deposited in PubChem BioAssay by National Center for Advancing Translational Sciences (NCATS).
A selection: hits, their analogues and other compounds. The true share with any hit is near 3%.
D3 antag – qHTS of D3 Dopamine Receptor Antagonist: qHTS; D(3) dopamine receptor (Homo sapiens), P35462; D3R cells, DiscoveRx beta-arrestin luminescence, antagonist mode; hits give low values; max response, negative = inhibition, %; 360,000 tested, 2.5% active; AID 652054, 2013; in the data active = max response below about -50%; inconclusive = no clear call, values can overlap the other calls
Target sequence (P35462 whole entry, looked up): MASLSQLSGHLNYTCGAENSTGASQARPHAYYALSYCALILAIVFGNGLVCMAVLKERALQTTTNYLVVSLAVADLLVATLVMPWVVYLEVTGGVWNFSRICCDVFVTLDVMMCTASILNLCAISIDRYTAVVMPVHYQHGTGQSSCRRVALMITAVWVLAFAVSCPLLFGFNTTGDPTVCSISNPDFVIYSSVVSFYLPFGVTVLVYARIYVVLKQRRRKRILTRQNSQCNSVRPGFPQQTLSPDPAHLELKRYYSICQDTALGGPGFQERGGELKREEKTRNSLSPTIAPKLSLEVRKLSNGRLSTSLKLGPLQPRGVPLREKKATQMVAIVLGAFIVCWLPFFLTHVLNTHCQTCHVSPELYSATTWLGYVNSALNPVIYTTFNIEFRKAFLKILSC
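Cells plated overnight at 1500 cells/well, then exposed to library compounds with dopamine controls for 90 minutes at 37 degrees C. DiscoveRx reagent added for 30–60 minutes at room temperature; luminescence read, quantitative HTS format.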
Nrf2 activator – qHTS of Nrf2 Activators | AREc32 ARE-luciferase reporter (MCF7-derived line), luminescence, 24 h | Potency, µM (top dose mostly 46.1 µM), most hits filed as activators | 410,000 tested, 0.31% active; also: nearly all actives have a fitted effect of over 65% in size
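For detection, Steady-Glo was added and plates sat 30 min at RT; before that, AREc32_Fluc cells grown overnight in OPTI-MEM/5% FBS had been treated with 23 nL compound for 24 hr at 37 deg C.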
D3 ag – qHTS of D3 Dopamine Receptor Agonist: qHTS; D(3) dopamine receptor (Homo sapiens), P35462; D3R DiscoveRx beta-arrestin cells, luminescence, 90 min; max activation, %; 410,000 tested, 0.58% active; AID 652048, 2013; in the data active = max activation above about 30%
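Agonist-mode cell screen: cells plated at 1500/well and incubated overnight at 37 °C, then exposed to library compounds for 90 min at 37 °C. Detection reagent was added for 30–60 min at room temperature, and luminescence was read.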
GRP78 ERSR act – qHTS for Inducers of the Endoplasmic Reticulum Stress Response (ERSR) in Human Glioma: qHTS; U87-MG GRP78 promoter luciferase reporter, 16 h; Potency, µM, most hits filed as activators; 420,000 tested, 0.02% active; AID 602332, 2012; also: series mostly up to about 76 µM; nearly all actives have a fitted effect of over 35% in size
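Stably transfected U87-MG human glioma cells carrying a GRP78-based luminescent sensor were seeded at 1000 cells/well, pin-dosed with compounds and incubated 16 h. Luciferase reagent was then added, and end-point luminescence was read after 10 min at room temperature.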
Each line names hits and unclear results; the compound was inactive in the other large screens; ! = not confirmed by another sample. Unless noted, calls follow the shape of the dose curve; as a rule, active = well fitted curve in the direction sought with a large enough effect; inconclusive = small, poorly fitted or top-dose-only effect, or another doubt; inactive = no such curve, though single readings can be large; an effect the other way counts as inactive or inconclusive.

CCN(c1ccccc1)S(=O)(=O)c1cc(C(=O)NCC(c2ccc(OC)cc2)N(C)C)ccc1C (configuration not stated)	D3 antag -89.5
C[C@]12CCC(=O)C[C@@H]1CC[C@@H]1[C@@H]2CC[C@]2(C)C=CC[C@@H]12	D3 ag 35.2!
O=C(NCCN1CCOCC1)c1cc2sccc2n1Cc1ccc(Cl)cc1	D3 antag -96
O=C(COC(=O)c1ccccc1O)NC(=O)c1ccc(OC(F)F)cc1	none
CCOc1ccc(N2C(=O)CC(N3CCN(C4CCc5ccccc5C4)CC3)C2=O)cc1 (configuration not stated)	none
CC(=O)Nc1nc(=O)c2ccccc2s1	Nrf2 activator inconclusive
O=[N+]([O-])c1ccc(Sc2cccc3cccnc23)c([N+](=O)[O-])c1	D3 antag -55, Nrf2 activator inconclusive
CN1Cc2c(N3CCOCC3)nc3sc(C#N)c(N)c3c2CC1(C)C	none
CCCCN(C=O)c1c(CC)nc2c(OCCn3cccc3)cccn12	D3 antag -81.8
COc1cc(/C=C2/N=C(C3CCCCC3)OC2=O)cc(OC)c1OC	D3 antag -69
O=C(COc1ccc2ccccc2c1CN1CCOCC1)N1CCc2ccccc21	D3 antag -69
O=C(NC(c1ccc(F)cc1)c1ccc2ccccc2n1)C1CCN(Cc2ccc(Oc3ccccc3)cc2)CC1 (configuration not stated)	D3 antag -89, GRP78 ERSR act inconclusive
COc1ccc(CNc2nc(-c3ccc(OC)c(OC)c3)cc(C(F)(F)F)n2)cc1	none (no result: D3 antag)
CCCc1nc2oc3c(NCCN(C)C)ncnc3c2c2c1CCCC2	D3 antag -54
O=C1C(=Cc2cccc(Cl)c2)Cc2ccccc21	Nrf2 activator 10µM
O=[N+]([O-])c1ccc(N/N=C\c2cccnc2)nc1	none
C[C@H](O)[C@@H]1CN2CCc3c([nH]c4ccccc34)[C@@H]2C[C@@H]1N(C)C(=O)Nc1cccc2ccccc12	D3 antag -58.0
CC(C)c1ccc(C2NC(=O)NC3=C2CCc2ccccc23)cc1 (configuration not stated)	none
CCNC(=S)NNC(=O)c1cc(-c2cc(C)ccc2C)nc2ccccc12	none
S=C(NCc1ccc2c(c1)OCO2)NC1CCN(Cc2ccccc2)CC1	D3 antag -59.8
O=C(NCc1cccnc1)/C(=C\c1ccc(-c2cccc(Cl)c2)o1)S(=O)(=O)c1ccccc1	D3 antag -50.3, Nrf2 activator inconclusive
CCNC(=S)Nc1cc(OCC)c(NC(=O)c2ccco2)cc1OCC	none
CCN(Cc1ccncc1)Cc1ccc2c(c1)CN(C(=O)c1ccccc1-n1cccn1)CCO2	none (no result: D3 antag, Nrf2 activator, D3 ag)
COC(=O)C(=Cc1ccc(-c2ccsc2C(=O)OC)o1)C(=O)OC	Nrf2 activator 13µM
COc1cccc(CNC(=O)CN(c2ccc(C(C)C)cc2)S(=O)(=O)c2c(C)n[nH]c2C)c1	none (no result: D3 antag)
Oc1ccc(-c2nccc(-c3cccs3)n2)cc1	Nrf2 activator 10µM
Cc1ccc(Cc2c(-c3ccccc3)nc3c(C)cc(Br)cn23)cc1	none (no result: GRP78 ERSR act)
Cc1ccc(S(=O)(=O)Cn2nnnc2C(C(C)C)N2CCN(C(=O)c3ccco3)CC2)cc1 (configuration not stated)	D3 antag -56
NC1=NC2(CCCCC2)N=C(Nc2ccc(F)cc2F)N1	none
Cc1cnc(-n2ncc(C(=O)NCC(C)(C)N3CCOCC3)c2C(C)C)nc1-c1ccc(F)cc1	none (no result: D3 antag, Nrf2 activator, D3 ag)
COc1ccc(CNC(=O)C2CCN(S(=O)(=O)c3cccc(-c4noc(C)n4)c3)CC2)cc1	none (no result: D3 antag)
O=C(NC1CCN(Cc2ccccc2)CC1)c1cccc(OC(F)F)c1	D3 antag -54.9
COc1cc(NC(C)CCCN)c2ncccc2c1Oc1ccccc1 (configuration not stated)	D3 antag -56.2
CCS(=O)(=O)NCc1c(C)ncc2c1CCN(C(=O)c1ccc(F)cc1)C2	none (no result: D3 antag, Nrf2 activator, D3 ag)
Cc1ccc(S(=O)(=O)NCC(=O)Nc2ccc(C(F)(F)F)cc2)cc1	D3 ag 35
COc1ccc(OCc2n(CC(=O)OC3CC(C)CCC3C(C)C)c3ccccc3[n+]2C)cc1 (configuration not stated)	D3 antag inconclusive
COC(=O)[C@H](C)NC(=O)Nc1cccc(Br)c1	D3 ag 84
Cc1ccc2ncc(C(=O)Nc3ccc(F)cc3F)c(=O)n2c1	none (no result: D3 antag)
Cc1cccc(C)c1NC(=O)c1nc(SC(C)C)ncc1Cl	D3 ag 45 (no result: D3 antag)
CC1CN(CC(=O)NCCC2COc3ccccc3O2)Cc2cc(Cl)ccc2O1 (configuration not stated)	none (no result: D3 antag, Nrf2 activator, D3 ag)
CC(C)(C)n1ncc2c(=O)n(Cc3cccc(OC(F)F)c3)cnc21	none (no result: D3 antag, Nrf2 activator, D3 ag)
CSc1cccc(CN2CCN(Cc3ccc(F)c(F)c3)C(CCO)C2)c1 (configuration not stated)	D3 antag -63
O=C(NCC1(N2CCOCC2)CCCC1)c1cnn(-c2nccc(-c3ccco3)n2)c1C1CC1	none (no result: D3 antag, Nrf2 activator, D3 ag)
O=C(Cn1cc2ccccc2n1)N1CCOc2ccc(C(O)C3CCCCC3)cc2C1 (configuration not stated)	none (no result: D3 antag, Nrf2 activator, D3 ag)
CCNC(=O)c1cc(NC(=O)COC)cc2nc(-c3ccncc3)n(C)c12	none (no result: D3 antag, Nrf2 activator, D3 ag)
CN1CCN(c2ccc(CNC(=O)c3ccc(-c4ccc(F)c(F)c4)c4ccoc34)cc2)CC1	D3 antag -66
CC(=O)c1ccc2c(c1)N(CCCN(C)C)c1ccccc1S2	D3 antag -108
CC[C@@H]([C@H](C)O)n1ncn(-c2ccc(N3CCN(c4ccc(OC[C@@H]5CO[C@@](Cn6cncn6)(c6ccc(F)cc6F)C5)cc4)CC3)cc2)c1=O	none (no result: D3 antag, Nrf2 activator, GRP78 ERSR act)
COc1cccc(NC(=O)CSc2c(C)cnc3c2c(=O)n(C)c(=O)n3C)c1	Nrf2 activator inconclusive (no result: D3 antag)
Cc1ccc(C(=O)NC(C#N)=C(Cl)Cl)cc1	D3 antag -61.1
COc1ccc2nc(N(Cc3cccnc3)C(=O)c3ccc(Cl)cc3)sc2c1	D3 ag 60 (no result: D3 antag)
O=C1/C(=C\c2ccc(Br)o2)Cc2ccccc21	Nrf2 activator 11µM
COC(=O)C1CCCCN1Cc1ccc2c(c1)CN(Cc1cnn(-c3ccccc3)c1)CCO2 (configuration not stated)	none (no result: D3 antag, Nrf2 activator, D3 ag)
COc1ccc2nc(N(CCN(C)C)C(=O)c3ccc(C(=O)c4ccccc4)cc3)sc2c1	none
COC(=O)c1cc(OC)c(OC)cc1NC(=S)Nc1cccc(Cl)c1	D3 antag -65.8
O=[N+]([O-])c1cnn(-c2nc(-c3cccs3)cc(C(F)(F)F)n2)c1	none
CCc1ccc(S(=O)(=O)/N=C2\C=C(Nc3cccc(C(=O)O)c3)C(=O)c3ccccc32)cc1	D3 antag -93
C/C=C/c1ccc(OCCCNC2CCCC2)c(OC)c1	D3 antag -61
Cc1cc(C)cc(NC(=O)C2CC23CCN(Cc2ccc4ncccc4c2)CC3)c1 (configuration not stated)	none (no result: D3 antag, Nrf2 activator, D3 ag)
O=Cc1ccc(O)cc1	none (no result: D3 antag, Nrf2 activator, D3 ag)
Oc1ccccc1N1CCN(c2ncnc3scc(-c4ccccc4)c23)CC1	D3 ag 39
CCCCCCCCCC[n+]1ccc(/C=C/c2c(C)[nH]c3ccccc23)c2ccccc21	none (no result: D3 antag, Nrf2 activator, D3 ag)
CC(=O)N[C@H]1[C@H]([C@H](O)[C@H](O)CO)OC(C(=O)O)=C[C@@H]1N=C(N)N	none (no result: D3 antag, Nrf2 activator, GRP78 ERSR act)
Cc1ccc(NC(=O)CN2CCCC2)cc1Br	D3 antag -64
O=C(NC[C@@H]1CCCN2CCCC[C@H]12)c1cnn(-c2nccc(-c3ccco3)n2)c1C1CC1	none (no result: D3 antag, Nrf2 activator, D3 ag)
